Experimental data published in PubChem BioAssay (NCI).
This is part of a sample that, as a whole, favours compounds with a hit. Of some 79,000 tested, about 15% had one in any assay. Active and inactive are the calls of the source. Cut-off read from the data, not from the text of the source: active = growth inhibition above about 70%; inactive = the rest.

Key:
[1] = NCI Yeast Anticancer Drug Screen. Data for the mlh1 strain (AID 171);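 note: 0% = growth of vehicle-treated control cultures of the same strain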; details: S. cerevisiae mlh1 strain growth inhibition, hits give high values
Procedure, shortened: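 Read-out: growth inhibition versus vehicle controls. Strain: engineered yeast with a defined DNA repair or cell cycle defect, compound-treated.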

[2] = NCI Yeast Anticancer Drug Screen. Data for the sgs1 strain (AID 173);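 note: 0% = growth of vehicle-only control cultures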; details: S. cerevisiae sgs1 mutant, hits give high values
Procedure, shortened: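 Read-out: yeast growth inhibition relative to vehicle controls, following compound exposure of a strain with a defined DNA repair/cell cycle alteration.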

[3] = NCI Yeast Anticancer Drug Screen. Data for the mlh1 rad18 strain (AID 175); details: S. cerevisiae mlh1 rad18 strain growth inhibition, hits give high values
Procedure, shortened: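 Yeast w/ defined DNA-repair lesions; compound exposure; growth vs vehicle controls → % inhibition.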

[4] = NCI Yeast Anticancer Drug Screen. Data for the rad18 strain (AID 177); details: S. cerevisiae rad18 mutant growth inhibition, hits give high values
Procedure, shortened: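 Readout: growth inhibition vs vehicle controls. Cells: genetically altered yeast strain, DNA repair defect.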

[5] = NCI Yeast Anticancer Drug Screen. Data for the rad52 strain (AID 147);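 note: 0% = growth of vehicle-treated control cultures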; details: S. cerevisiae rad52 mutant growth inhibition, hits give high values
Procedure, shortened: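 Read-out: growth inhibition versus vehicle-treated controls. Cells were a DNA repair-deficient yeast strain treated with compounds.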

[6] = NCI Yeast Anticancer Drug Screen. Data for the rad50EPP+ strain (AID 151);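 note: 0% = growth of vehicle-treated control cultures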; details: S. cerevisiae rad50 mutant strain, hits give high values
Procedure, shortened: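 Growth inhibition read against vehicle controls in rad50EPP+ yeast, a strain altered in DNA damage repair, after compound exposure.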

[7] = NCI Yeast Anticancer Drug Screen. Data for the mgt1 strain (AID 153); details: S. cerevisiae mgt1 mutant growth inhibition, hits give high values
Procedure, shortened: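 mgt1 yeast grown with test compound; read-out is growth inhibition versus vehicle-treated cultures.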

[8] = NCI Yeast Anticancer Drug Screen. Data for the rad50 strain (AID 155);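 note: 0% = growth of vehicle-only cultures of the same strain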; details: S. cerevisiae rad50 strain growth inhibition, hits give high values
Procedure, shortened: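 DNA repair mutant yeast, compound exposure, growth read-out; inhibition is taken relative to vehicle.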

[9] = NCI Yeast Anticancer Drug Screen. Data for the mec2-1 strain (AID 157); details: S. cerevisiae mec2-1 strain, hits give high values
Procedure, shortened: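 Yeast mec2-1 mutant treated with compound. Readout: growth inhibition vs vehicle controls.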

[10] = NCI Yeast Anticancer Drug Screen. Data for the rad14 strain (AID 159);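 note: 0% = growth of vehicle-treated control cultures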; details: S. cerevisiae rad14 strain growth inhibition, hits give high values
Procedure, shortened: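 DNA repair-defective yeast, compound-exposed; % growth inhibition derived by comparison with vehicle-treated controls.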

[11] = NCI Yeast Anticancer Drug Screen. Data for the sgs1 mgt1 strain (AID 161);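 note: 0% = growth of cultures given vehicle only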; details: S. cerevisiae sgs1 mgt1 strain, hits give high values
Procedure, shortened: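 Mutant yeast exposed to compound; growth scored against vehicle-only wells.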

[12] = NCI Yeast Anticancer Drug Screen. Data for the CLN2oe strain (AID 163);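 note: 0% = growth of vehicle-only control cultures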; details: S. cerevisiae CLN2oe strain, hits give high values
Procedure, shortened: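 Read-out: yeast growth inhibition, expressed relative to vehicle-only controls. The strain bears an engineered cell-cycle alteration.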

[13] = NCI Yeast Anticancer Drug Screen. Data for the cln2 rad14 strain (AID 165);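 note: 0% = growth equal to vehicle treated cultures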; details: S. cerevisiae cln2 rad14 strain, hits give high values
Procedure, shortened: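 cln2 rad14 yeast strain; compound exposure; growth inhibition read vs vehicle controls.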

[14] = NCI Yeast Anticancer Drug Screen. Data for the bub3 strain (AID 167); details: S. cerevisiae bub3 mutant strain, hits give high values
Procedure, shortened: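 In this screen, a yeast mutant lacking normal mitotic checkpoint function is challenged with compound. Relative growth versus vehicle gives the inhibition value.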

[15] = NCI Yeast Anticancer Drug Screen. Data for the wt2 strain (AID 169);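 note: 0% = growth of vehicle-treated yeast cultures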; details: S. cerevisiae wt2 strain growth inhibition, hits give high values
Procedure, shortened: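 Read-out: growth inhibition versus vehicle-treated control cultures after compound exposure of the yeast strain.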

[16] = NCI Yeast Anticancer Drug Screen. Data for the wt1 strain (AID 149);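 note: 0% = growth of vehicle-treated wt1 cultures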; details: S. cerevisiae wt1 strain (SPY 50644) growth inhibition, hits give high values
Procedure, shortened: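 wt1 strain grown with compound or vehicle; inhibition taken from the growth difference.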

[17] = at 5.0 µM (retest, dose inferred, filed as 0.5)
[18] = at 50.0 µM (retest, dose inferred, filed as 5.0)

Measured: growth inhibition

C1=CCN([B-](c2ccccc2)[C+]2CCCCC2)C=C1
active: [1]; at 33.0 µM 75% | [1]; at 100.0 µM 99% | [2]; at 33.0 µM 92% | [2]; at 100.0 µM 99% | [3]; [18] 96% | [3]; at 50.0 µM 96.5% | [4]; at 33.0 µM 75% | [4]; at 100.0 µM 98%
inactive: [1]; at 1.2 µM -1% | [1]; at 3.7 µM -2% | [1]; at 11.0 µM -1% | [2]; at 1.2 µM -2% | [2]; at 3.7 µM -2% | [2]; at 11.0 µM 6% | [3]; [17] 0% | [4]; at 1.2 µM 0% | [4]; at 3.7 µM 0% | [4]; at 11.0 µM 2%

O=C(C#Cc1ccccc1)/C=C/c1ccccc1
active: [5]; at 33.0 µM 78% | [5]; at 100.0 µM 95% | [6]; at 33.0 µM 93% | [6]; at 100.0 µM 94% | [7]; at 100.0 µM 96% | [8]; at 33.0 µM 82% | [8]; [18] 72% | [8]; at 50.0 µM 99% | [8]; at 100.0 µM 94% | [9]; at 50.0 µM 77.3% | [9]; at 100.0 µM 96% | [10]; at 33.0 µM 82% | [10]; at 100.0 µM 96% | [11]; [18] 79% | [11]; at 50.0 µM 70.2% | [12]; at 100.0 µM 93% | [13]; at 50.0 µM 87.7% | [14]; at 33.0 µM 78% | [14]; at 50.0 µM 79.7% | [14]; at 100.0 µM 96% | [15]; at 33.0 µM 91% | [15]; at 100.0 µM 97% | [1]; at 100.0 µM 96% | [2]; at 33.0 µM 97% | [2]; at 100.0 µM 95% | [3]; [18] 72% | [3]; at 50.0 µM 77% | [4]; at 33.0 µM 81% | [4]; at 100.0 µM 95%
inactive: [5]; at 1.2 µM 4% | [5]; at 3.7 µM 3% | [5]; at 11.0 µM 29% | [6]; at 1.2 µM 1% | [6]; at 3.7 µM 20% | [6]; at 11.0 µM 53% | [7]; at 1.2 µM 0% | [7]; at 3.7 µM -5% | [7]; at 11.0 µM 3% | [7]; at 33.0 µM 28% | [8]; at 1.2 µM -6% | [8]; at 3.7 µM -8% | [8]; [17] -136% | [8]; at 11.0 µM 8% | [9]; at 1.2 µM 0% | [9]; at 3.7 µM 2% | [9]; [17] -43% | [9]; at 11.0 µM 4% | [9]; at 33.0 µM 16% | [9]; [18] 10% | [10]; at 1.2 µM -1% | [10]; at 3.7 µM 12% | [10]; at 11.0 µM 10% | [11]; [17] -53% | [12]; at 1.2 µM -7% | [12]; at 3.7 µM -7% | [12]; at 11.0 µM -2% | [12]; at 33.0 µM 14% | [13]; [17] -46% | [13]; [18] -23% | [14]; at 1.2 µM -2% | [14]; at 3.7 µM -1% | [14]; [17] -65% | [14]; at 11.0 µM 7% | [14]; [18] 53% | [15]; at 1.2 µM -21% | [15]; at 3.7 µM -5% | [15]; at 11.0 µM 13% | [1]; at 1.2 µM -9% | [1]; at 3.7 µM -2% | [1]; at 11.0 µM -3% | [1]; at 33.0 µM 49% | [2]; at 1.2 µM -4% | [2]; at 3.7 µM 2% | [2]; at 11.0 µM 24% | [3]; [17] -140% | [4]; at 1.2 µM -5% | [4]; at 3.7 µM 4% | [4]; at 11.0 µM 13%

O=C1c2cccc3cccc(c23)C(=O)N1O
inactive: [16]; at 1.2 µM 3% | [16]; at 3.7 µM -1% | [16]; at 11.0 µM 7% | [16]; at 33.0 µM 24% | [7]; at 1.2 µM -8% | [7]; at 3.7 µM 4% | [7]; at 11.0 µM 23% | [8]; at 1.2 µM 9% | [8]; at 3.7 µM 13% | [8]; [17] 13% | [8]; at 11.0 µM 13% | [8]; at 33.0 µM 54% | [9]; at 1.2 µM 5% | [9]; at 3.7 µM -5% | [9]; [17] 33% | [9]; at 11.0 µM 4% | [9]; at 33.0 µM 36% | [10]; at 1.2 µM 16% | [10]; at 3.7 µM 13% | [10]; at 11.0 µM 46% | [12]; at 1.2 µM 6% | [12]; at 3.7 µM 8% | [12]; at 11.0 µM 29% | [13]; at 50.0 µM 47.1% | [14]; at 1.2 µM 4% | [14]; at 3.7 µM 18% | [15]; at 1.2 µM 3% | [15]; at 3.7 µM 17% | [2]; at 1.2 µM 14% | [2]; at 3.7 µM 8% | [2]; at 11.0 µM 19% | [2]; at 33.0 µM 67% | [4]; at 1.2 µM 6% | [4]; at 3.7 µM 3% | [4]; at 11.0 µM 13% | [4]; at 33.0 µM 41%
active: [16]; at 100.0 µM 86% | [7]; at 33.0 µM 81% | [7]; at 100.0 µM 95% | [8]; [18] 99% | [8]; at 50.0 µM 84.4% | [8]; at 100.0 µM 89% | [9]; [18] 98% | [9]; at 50.0 µM 87.3% | [9]; at 100.0 µM 94% | [10]; at 33.0 µM 92% | [10]; at 100.0 µM 97% | [11]; [17] 90% | [11]; [18] 98% | [11]; at 50.0 µM 90.3% | [12]; at 33.0 µM 92% | [12]; at 100.0 µM 99% | [13]; [17] 71% | [13]; [18] 98% | [14]; [17] 93% | [14]; at 11.0 µM 83% | [14]; at 33.0 µM 97% | [14]; [18] 98% | [14]; at 50.0 µM 83.3% | [14]; at 100.0 µM 98% | [15]; at 11.0 µM 92% | [15]; at 33.0 µM 98% | [15]; at 100.0 µM 99% | [2]; at 100.0 µM 91% | [4]; at 100.0 µM 81%
